Source: PubChem BioAssay (NCI)
This is part of a sample that, as a whole, favours compounds with a hit. Of some 79,000 tested, about 15% had one in any assay. Active and inactive are the calls of the source. Cut-off read from the data, not from the text of the source: active = growth inhibition above about 70%; inactive = the rest.

Tests used:
[1] = NCI Yeast Anticancer Drug Screen. Data for the rad52 strain (AID 147);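 note: 0% = growth of vehicle-treated control cultures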; conditions: S. cerevisiae rad52 mutant growth inhibition, stronger effect = higher value
Procedure, shortened: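 The repair-mutant yeast strain was incubated with compounds, then growth was read and inhibition derived relative to vehicle.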

[2] = NCI Yeast Anticancer Drug Screen. Data for the wt1 strain (AID 149);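 note: 0% = growth of vehicle-treated wt1 cultures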; conditions: S. cerevisiae wt1 strain (SPY 50644) growth inhibition, stronger effect = higher value
Procedure, shortened: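 The wt1 strain was treated with compounds, and growth was compared with vehicle-treated cultures to give inhibition.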

[3] = NCI Yeast Anticancer Drug Screen. Data for the rad50EPP+ strain (AID 151);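 note: 0% = growth of vehicle-treated control cultures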; conditions: S. cerevisiae rad50 mutant strain, stronger effect = higher value
Procedure, shortened: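 Vehicle-normalised growth inhibition; rad50EPP+ yeast strain, altered in DNA damage repair, compound-treated.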

[4] = NCI Yeast Anticancer Drug Screen. Data for the mgt1 strain (AID 153); conditions: S. cerevisiae mgt1 mutant growth inhibition, stronger effect = higher value
Procedure, shortened: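 Vehicle-normalized growth inhibition is determined in mgt1 yeast, a strain selected for a defined alteration in DNA repair or cell cycle control.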

[5] = NCI Yeast Anticancer Drug Screen. Data for the rad50 strain (AID 155);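 note: 0% = growth of vehicle-only cultures of the same strain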; conditions: S. cerevisiae rad50 strain growth inhibition, stronger effect = higher value
Procedure, shortened: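 Cells are treated with compound, grown, and their growth is then scored against vehicle-only cultures of the same repair-deficient yeast strain.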

[6] = NCI Yeast Anticancer Drug Screen. Data for the mec2-1 strain (AID 157); conditions: S. cerevisiae mec2-1 strain, stronger effect = higher value
Procedure, shortened: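 Mutant yeast (mec2-1) grown with compound; growth inhibition relative to vehicle control reported.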

[7] = NCI Yeast Anticancer Drug Screen. Data for the sgs1 mgt1 strain (AID 161);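 note: 0% = growth of cultures given vehicle only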; conditions: S. cerevisiae sgs1 mgt1 strain, stronger effect = higher value
Procedure, shortened: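 Percent growth inhibition was derived by comparing compound-exposed mutant yeast with vehicle-exposed cultures. The strain carries alterations in DNA damage repair.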

[8] = NCI Yeast Anticancer Drug Screen. Data for the CLN2oe strain (AID 163);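 note: 0% = growth of vehicle-only control cultures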; conditions: S. cerevisiae CLN2oe strain, stronger effect = higher value
Procedure, shortened: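 Compounds are applied to yeast harbouring a defined cell-cycle control change; reduced growth compared with vehicle-treated controls gives the value.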

[9] = NCI Yeast Anticancer Drug Screen. Data for the cln2 rad14 strain (AID 165);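 note: 0% = growth equal to vehicle treated cultures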; conditions: S. cerevisiae cln2 rad14 strain, stronger effect = higher value
Procedure, shortened: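 Readout is yeast growth inhibition versus vehicle-treated controls, using a strain with cln2 and rad14 alterations exposed to compound.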

[10] = NCI Yeast Anticancer Drug Screen. Data for the bub3 strain (AID 167); conditions: S. cerevisiae bub3 mutant strain, stronger effect = higher value
Procedure, shortened: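 Part of a panel of yeast mutants defective in DNA damage repair or cell cycle regulation. Each strain is grown with compound, and inhibition is calculated relative to solvent-treated cultures.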

[11] = NCI Yeast Anticancer Drug Screen. Data for the wt2 strain (AID 169);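 note: 0% = growth of vehicle-treated yeast cultures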; conditions: S. cerevisiae wt2 strain growth inhibition, stronger effect = higher value
Procedure, shortened: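 Against vehicle-treated controls, the growth of yeast exposed to each compound was compared, and the inhibition was recorded.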

[12] = NCI Yeast Anticancer Drug Screen. Data for the mlh1 strain (AID 171);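 note: 0% = growth of vehicle-treated control cultures of the same strain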; conditions: S. cerevisiae mlh1 strain growth inhibition, stronger effect = higher value
Procedure, shortened: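 Measured: yeast growth. Reference: vehicle-treated controls. Organism: strain with a defined alteration affecting DNA damage repair or cell cycle control, treated with compound.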

[13] = NCI Yeast Anticancer Drug Screen. Data for the sgs1 strain (AID 173);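 note: 0% = growth of vehicle-only control cultures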; conditions: S. cerevisiae sgs1 mutant, stronger effect = higher value
Procedure, shortened: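 Each compound was added to cultures of the altered yeast strain. Growth was recorded, and inhibition was derived by comparison with vehicle controls.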

[14] = NCI Yeast Anticancer Drug Screen. Data for the mlh1 rad18 strain (AID 175); conditions: S. cerevisiae mlh1 rad18 strain growth inhibition, stronger effect = higher value
Procedure, shortened: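 Genetically defined yeast (DNA repair-deficient) exposed to compounds; growth inhibition determined relative to vehicle.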

[15] = NCI Yeast Anticancer Drug Screen. Data for the rad18 strain (AID 177); conditions: S. cerevisiae rad18 mutant growth inhibition, stronger effect = higher value
Procedure, shortened: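 Vehicle-treated cultures served as the baseline for scoring compound-induced growth inhibition in DNA-repair-mutant yeast.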

[16] = NCI Yeast Anticancer Drug Screen. Data for the rad14 strain (AID 159);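 note: 0% = growth of vehicle-treated control cultures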; conditions: S. cerevisiae rad14 strain growth inhibition, stronger effect = higher value
Procedure, shortened: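 Readout: yeast growth inhibition, referenced to vehicle-only cultures. Strain bears a defined alteration in DNA damage repair.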

[17] = at 5.0 µM (retest, dose inferred, filed as 0.5)
[18] = at 50.0 µM (retest, dose inferred, filed as 5.0)

Measured: growth inhibition

O=c1[nH]c(-c2ccccc2)nc2c1sc1nc3ccccc3n12
inactive: [1]; at 1.2 µM -15% | [1]; at 3.7 µM -31% | [1]; at 11.0 µM -23% | [1]; at 33.0 µM -15% | [1]; at 100.0 µM -18% | [2]; at 1.2 µM -24% | [2]; at 3.7 µM -25% | [2]; at 11.0 µM -20% | [2]; at 33.0 µM -25% | [2]; at 100.0 µM -17% | [3]; at 1.2 µM -2% | [3]; at 3.7 µM -31% | [3]; at 11.0 µM -36% | [3]; at 33.0 µM -40% | [3]; at 100.0 µM -31% | [4]; at 1.2 µM -20% | [4]; at 3.7 µM -18% | [4]; at 11.0 µM -17% | [4]; at 33.0 µM -8% | [4]; at 100.0 µM -25% | [5]; at 1.2 µM 11% | [5]; at 3.7 µM 5% | [5]; [17] 8% | [5]; at 11.0 µM -8% | [5]; at 33.0 µM -13% | [5]; [18] 56% | [5]; at 50.0 µM 13.4% | [5]; at 100.0 µM -9% | [6]; at 1.2 µM -34% | [6]; at 3.7 µM -23% | [6]; [17] 5% | [6]; at 11.0 µM -30% | [6]; at 33.0 µM -19% | [6]; [18] 9% | [6]; at 50.0 µM -15.2% | [6]; at 100.0 µM -27% | [7]; [17] 7% | [7]; [18] 62% | [7]; at 50.0 µM -30.5% | [8]; at 1.2 µM -52% | [8]; at 3.7 µM -72% | [8]; at 11.0 µM -39% | [8]; at 33.0 µM -23% | [8]; at 100.0 µM -20% | [9]; [17] 14% | [9]; [18] 19% | [9]; at 50.0 µM 5.95% | [10]; at 1.2 µM -35% | [10]; at 3.7 µM -45% | [10]; [17] 6% | [10]; at 11.0 µM -43% | [10]; at 33.0 µM -43% | [10]; [18] 7% | [10]; at 50.0 µM -35.5% | [10]; at 100.0 µM -33% | [11]; at 1.2 µM 2% | [11]; at 3.7 µM -6% | [11]; at 11.0 µM -6% | [11]; at 33.0 µM 19% | [11]; at 100.0 µM 5% | [12]; at 1.2 µM -24% | [12]; at 3.7 µM -44% | [12]; at 11.0 µM -47% | [12]; at 33.0 µM -28% | [12]; at 100.0 µM -42% | [13]; at 1.2 µM -47% | [13]; at 3.7 µM -43% | [13]; at 11.0 µM -39% | [13]; at 33.0 µM -38% | [13]; at 100.0 µM -42% | [14]; [17] 4% | [14]; [18] 22% | [14]; at 50.0 µM -23.4% | [15]; at 1.2 µM -35% | [15]; at 3.7 µM -38% | [15]; at 11.0 µM -39% | [15]; at 33.0 µM -38% | [15]; at 100.0 µM -38%

Cc1cc(C)c(NC(=S)NC(=O)c2ccccc2)cc1C
inactive: [1]; at 1.2 µM -33% | [1]; at 3.7 µM -58% | [1]; at 11.0 µM -54% | [1]; at 33.0 µM -41% | [1]; at 100.0 µM -44% | [2]; at 1.2 µM -46% | [2]; at 3.7 µM -29% | [2]; at 11.0 µM -39% | [2]; at 33.0 µM -17% | [2]; at 100.0 µM -14% | [3]; at 1.2 µM -44% | [3]; at 3.7 µM -41% | [3]; at 11.0 µM -25% | [3]; at 33.0 µM -18% | [3]; at 100.0 µM -5% | [4]; at 1.2 µM -57% | [4]; at 3.7 µM -54% | [4]; at 11.0 µM -25% | [4]; at 33.0 µM 26% | [4]; at 100.0 µM 37% | [5]; at 1.2 µM -50% | [5]; at 3.7 µM -52% | [5]; [17] -13% | [5]; at 11.0 µM -52% | [5]; at 33.0 µM -39% | [5]; [18] -4% | [5]; at 50.0 µM 18.4% | [5]; at 100.0 µM -21% | [6]; at 1.2 µM -41% | [6]; at 3.7 µM -61% | [6]; [17] -16% | [6]; at 11.0 µM -49% | [6]; at 33.0 µM -46% | [6]; [18] 4% | [6]; at 50.0 µM -0.25% | [6]; at 100.0 µM -11% | [16]; at 1.2 µM -40% | [16]; at 3.7 µM -48% | [16]; at 11.0 µM -40% | [16]; at 33.0 µM -16% | [16]; at 100.0 µM -9% | [8]; at 1.2 µM -63% | [8]; at 3.7 µM -78% | [8]; at 11.0 µM -58% | [8]; at 33.0 µM -64% | [8]; at 100.0 µM -57% | [9]; [17] -4% | [9]; [18] 15% | [9]; at 50.0 µM 2.25% | [10]; at 1.2 µM -21% | [10]; at 3.7 µM -17% | [10]; [17] 8% | [10]; at 11.0 µM 38% | [10]; at 33.0 µM 65% | [10]; at 50.0 µM 49.6% | [10]; at 100.0 µM 62% | [11]; at 1.2 µM -43% | [11]; at 3.7 µM -49% | [11]; at 11.0 µM -43% | [11]; at 33.0 µM -4% | [11]; at 100.0 µM 22% | [12]; at 1.2 µM -34% | [12]; at 3.7 µM -20% | [12]; at 11.0 µM -7% | [12]; at 33.0 µM 34% | [12]; at 100.0 µM 32% | [13]; at 1.2 µM -62% | [13]; at 3.7 µM -54% | [13]; at 11.0 µM -45% | [13]; at 33.0 µM -3% | [13]; at 100.0 µM -1% | [14]; [17] -37% | [14]; [18] -12% | [14]; at 50.0 µM 8.65% | [15]; at 1.2 µM -75% | [15]; at 3.7 µM -62% | [15]; at 11.0 µM -73% | [15]; at 33.0 µM -41% | [15]; at 100.0 µM -46%
active: [10]; [18] 79%
